In all, about 16,000 sequences were measured (“rpm ratio (pull-down/input)”: median about 0.5, highest 2% from about 5.5 on). The sample holds the highest values, similar sequences and a random draw of the others, so the mix is not that of the screen.

This assay concerns the target T1, MBP-FoxP3dN (Mus musculus, UniProt Q99JB6 188-423).
T1 sequence: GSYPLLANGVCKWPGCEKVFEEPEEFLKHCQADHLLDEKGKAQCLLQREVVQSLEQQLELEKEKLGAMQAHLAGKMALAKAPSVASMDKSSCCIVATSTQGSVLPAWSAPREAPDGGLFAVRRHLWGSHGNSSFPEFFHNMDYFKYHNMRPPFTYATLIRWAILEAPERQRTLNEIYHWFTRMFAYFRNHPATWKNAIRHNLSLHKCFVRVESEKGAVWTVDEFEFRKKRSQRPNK
Kind of assay: PD-seq (MBP pull-down with sequencing); 20 mM Tris-HCl pH 7.5, 100 mM NaCl, 1.5 mM MgCl2, 0.4 uM protein, 0.1 uM dsDNA library, 30 min, room temperature, amylose pull-down; high values mean tight binding. As to conditions: protein: recombinant; tags: His6-MBP; chain copies: 2; dsDNA, one strand shown. In outline:
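Binding is reads-per-million enrichment of pull-down over input, with replicates pooled. It comes from 30 min room-temperature incubation in Tris pH 7.5 buffer with NaCl and MgCl2 of 0.4 µM His6-MBP-tagged, N-terminally truncated mouse FoxP3 or FoxP1 fragment from E. coli with 0.1 µM Klenow-filled degenerate double-stranded DNA library, followed by amylose resin capture, three washes and Illumina sequencing of the released DNA.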
With “GATGATTGTTCTCCCAGCTGATGAATTCAATTGCTCGAGTAAACAAATTTTCCTAATCTTTCTGTTCAAGCGCCATCTAC”, the binding signal was 2.31 RPM ratio (pull-down/input).
The result for “GATGATTGTTCTCCCAGCTGATGAATTCGAGACATCGAGTAAACAAATTTTCCTAATCTTTCTGTTCAAGCGCCATCTAC” reads 0.446 RPM ratio (pull-down/input).
As for “GATGATTGTTCTCCCAGCTGATGAATTTCTTTGGTCGAGTAAACAAATTTTCCTAATCTTTCTGTTCAAGCGCCATCTAC”, the binding signal is 1.03 RPM ratio (pull-down/input).
Turning to “GATGATTGTTCTCCCAGCTGATGAATTAGATCATTCGAGTAAACAAATTTTCCTAATCTTTCTGTTCAAGCGCCATCTAC”, the binding signal is 0.534 RPM ratio (pull-down/input).
As for “GATGATTGTTCTCCCAGCTGATGAATTAGTAGTATCGAGTAAACAAATTTTCCTAATCTTTCTGTTCAAGCGCCATCTAC”, the binding signal is 2.45 RPM ratio (pull-down/input).
With “GATGATTGTTCTCCCAGCTGATGAATTTGTGTTGTCGAGTAAACAAATTTTCCTAATCTTTCTGTTCAAGCGCCATCTAC”, the binding signal is 6.27 RPM ratio (pull-down/input).
For “GATGATTGTTCTCCCAGCTGATGAATTGGTACGCTCGAGTAAACAAATTTTCCTAATCTTTCTGTTCAAGCGCCATCTAC”, the binding signal was 0.466 RPM ratio (pull-down/input).
Turning to “GATGATTGTTCTCCCAGCTGATGAATTCAATTAGTCGAGTAAACAAATTTTCCTAATCTTTCTGTTCAAGCGCCATCTAC”, the binding signal was 1.25 RPM ratio (pull-down/input).
For “GATGATTGTTCTCCCAGCTGATGAATTGTTTATTTCGAGTAAACAAATTTTCCTAATCTTTCTGTTCAAGCGCCATCTAC”, the binding signal was 6.99 RPM ratio (pull-down/input).
Take “GATGATTGTTCTCCCAGCTGATGAATTGCTTATGTCGAGTAAACAAATTTTCCTAATCTTTCTGTTCAAGCGCCATCTAC”: the binding signal is 1.87 RPM ratio (pull-down/input).
“GATGATTGTTCTCCCAGCTGATGAATTTCCGCATTCGAGTAAACAAATTTTCCTAATCTTTCTGTTCAAGCGCCATCTAC”: the binding signal was 6.24 RPM ratio (pull-down/input).
As to “GATGATTGTTCTCCCAGCTGATGAATTACCGCATTCGAGTAAACAAATTTTCCTAATCTTTCTGTTCAAGCGCCATCTAC”, the binding signal was 5.89 RPM ratio (pull-down/input).
Regarding “GATGATTGTTCTCCCAGCTGATGAATTCCCTGCATCGAGTAAACAAATTTTCCTAATCTTTCTGTTCAAGCGCCATCTAC”, the binding signal is 0.746 RPM ratio (pull-down/input).
For “GATGATTGTTCTCCCAGCTGATGAATTTGTGCCTTCGAGTAAACAAATTTTCCTAATCTTTCTGTTCAAGCGCCATCTAC”, the binding signal was 4.02 RPM ratio (pull-down/input).
The figure for “GATGATTGTTCTCCCAGCTGATGAATTCGTTTTTTCGAGTAAACAAATTTTCCTAATCTTTCTGTTCAAGCGCCATCTAC” is 2.58 RPM ratio (pull-down/input).
The figure for “GATGATTGTTCTCCCAGCTGATGAATTTCTGTGTTCGAGTAAACAAATTTTCCTAATCTTTCTGTTCAAGCGCCATCTAC” is 0.716 RPM ratio (pull-down/input); for “GATGATTGTTCTCCCAGCTGATGAATTAGCCCATTCGAGTAAACAAATTTTCCTAATCTTTCTGTTCAAGCGCCATCTAC” it is 0.4 RPM ratio (pull-down/input).
Turning to “GATGATTGTTCTCCCAGCTGATGAATTAAGCTGTTCGAGTAAACAAATTTTCCTAATCTTTCTGTTCAAGCGCCATCTAC”, the binding signal was 1.12 RPM ratio (pull-down/input).
Take “GATGATTGTTCTCCCAGCTGATGAATTTTATTTATCGAGTAAACAAATTTTCCTAATCTTTCTGTTCAAGCGCCATCTAC”: the binding signal was 6.95 RPM ratio (pull-down/input).
Take “GATGATTGTTCTCCCAGCTGATGAATTTGATTGTTCGAGTAAACAAATTTTCCTAATCTTTCTGTTCAAGCGCCATCTAC”: the binding signal is 6.32 RPM ratio (pull-down/input).
Take “GATGATTGTTCTCCCAGCTGATGAATTGTGCACCTCGAGTAAACAAATTTTCCTAATCTTTCTGTTCAAGCGCCATCTAC”: the binding signal is 2.92 RPM ratio (pull-down/input).
The result for “GATGATTGTTCTCCCAGCTGATGAATTCGAGCCATCGAGTAAACAAATTTTCCTAATCTTTCTGTTCAAGCGCCATCTAC” reads 1.13 RPM ratio (pull-down/input).
Consider “GATGATTGTTCTCCCAGCTGATGAATTCGTGCAATCGAGTAAACAAATTTTCCTAATCTTTCTGTTCAAGCGCCATCTAC”, for which the binding signal is 3.15 RPM ratio (pull-down/input).
Take “GATGATTGTTCTCCCAGCTGATGAATTACGATCATCGAGTAAACAAATTTTCCTAATCTTTCTGTTCAAGCGCCATCTAC”: the binding signal is 0.571 RPM ratio (pull-down/input).
Regarding “GATGATTGTTCTCCCAGCTGATGAATTAGTTCTTTCGAGTAAACAAATTTTCCTAATCTTTCTGTTCAAGCGCCATCTAC”, the binding signal is 0.409 RPM ratio (pull-down/input).
With “GATGATTGTTCTCCCAGCTGATGAATTTAACGAGTCGAGTAAACAAATTTTCCTAATCTTTCTGTTCAAGCGCCATCTAC”, the binding signal was 0.208 RPM ratio (pull-down/input).
For “GATGATTGTTCTCCCAGCTGATGAATTACACCTCTCGAGTAAACAAATTTTCCTAATCTTTCTGTTCAAGCGCCATCTAC”, the binding signal is 0.705 RPM ratio (pull-down/input).
Take “GATGATTGTTCTCCCAGCTGATGAATTTGGTGGCTCGAGTAAACAAATTTTCCTAATCTTTCTGTTCAAGCGCCATCTAC”: the binding signal is 1.09 RPM ratio (pull-down/input).
Take “GATGATTGTTCTCCCAGCTGATGAATTTTTGTTCTCGAGTAAACAAATTTTCCTAATCTTTCTGTTCAAGCGCCATCTAC”: the binding signal was 0.494 RPM ratio (pull-down/input).
For “GATGATTGTTCTCCCAGCTGATGAATTGTGCCTGTCGAGTAAACAAATTTTCCTAATCTTTCTGTTCAAGCGCCATCTAC”, the binding signal was 6.42 RPM ratio (pull-down/input).
In the case of “GATGATTGTTCTCCCAGCTGATGAATTAGGAGGGTCGAGTAAACAAATTTTCCTAATCTTTCTGTTCAAGCGCCATCTAC”, the binding signal was 0.318 RPM ratio (pull-down/input).
For the sequence “GATGATTGTTCTCCCAGCTGATGAATTTCGCGCATCGAGTAAACAAATTTTCCTAATCTTTCTGTTCAAGCGCCATCTAC”, the binding signal is 1.42 RPM ratio (pull-down/input).
For the sequence “GATGATTGTTCTCCCAGCTGATGAATTTTCTGTGTCGAGTAAACAAATTTTCCTAATCTTTCTGTTCAAGCGCCATCTAC”, the binding signal was 0.415 RPM ratio (pull-down/input).
As for “GATGATTGTTCTCCCAGCTGATGAATTTTGCGCGTCGAGTAAACAAATTTTCCTAATCTTTCTGTTCAAGCGCCATCTAC”, the binding signal is 3.39 RPM ratio (pull-down/input).
